Assay outcomes: PubChem BioAssay, several laboratories
BaF3 tox = counter-screen for JAK2V617F inhibitors: parental Ba/F3 viability inhibitors; CellTiter-Glo ATP luminescence; inhibition, % at 5.6 µM; 220,000 compounds, 1.1% hits;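 active means inhibition above a per-campaign cutoff, the mean inhibition of all tested compounds plus 3 SD, cut at about 27% in these data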;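 further: 0% = DMSO wells and 100% = JAK Inhibitor I control wells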
aSyn UTR inh = MLPCN primary screen, SNCA 5' untranslated region | AID 1813 | inhibition, % (tested at 7.5 µM) | alpha-synuclein 5'UTR reporter, inhibitor activity | 300,000 compounds, 0.82% hits; in the data active means inhibition above about 60%;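 further: H4 neuroglioblastoma cells stably carrying SNCA 5'UTR luciferase fusion; 0% = DMSO wells and 100% = positive control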
Ba/F3 V617F tox = reduce viability of Ba/F3 cells dependent on JAK2V617F | Ba/F3 EpoR-JAK2V617F viability, ATP luminescence | inhibition, % at 5.6 µM | 220,000 compounds, 1.1% hits;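 active means inhibition above the campaign mean plus 3 SD over all tested compounds, cut at about 24% in these data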;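 further: cytokine-independent growth of Ba/F3 cells driven by EpoR plus mutant JAK2; 0% = DMSO-treated cells and 100% = JAK inhibitor I control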
KLF5 inhibitor = kruppel-like factor 5 inhibition; 290,000 compounds, 0.23% hits; AID 1700; DLD-1 KLF5 promoter-luciferase reporter, luminescence; inhibition, % at 5 µM;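 active means inhibition above a per-plate limit of that plate's mean compound inhibition plus 3 SD, cut at about 60% in these data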;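 further: 0% = DMSO wells and 100% = LY294002 at 200 µM; higher means less KLF5 promoter-driven luciferase light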
APP transl inh = APP translation inhibition; inhibition, % at 2 µM; 190,000 compounds, 0.82% hits; SH-SY5Y APP 5'UTR-luciferase reporter, luminescence;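 active means inhibition above a set limit, derived from the sample mean plus 3 SD, cut at about 45% in these data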
IEC-6 tox = IEC-6 cytotoxicity, counter-screen for KLF5 inhibitors; luminescence viability; inhibition, % at 5 µM; 290,000 compounds, 0.78% hits; AID 1825; in the data active means inhibition above about 22%;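 further: 0% = plate median of test compound wells and 100% = cytotoxic reference compound wells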
Starred values were filed as active, the others as inactive; u = inconclusive; x = no result shown. Rows were chosen to be rich in hits. Some 2.2% of all compounds tested hit in one or more screens of this group.

SMILES	BaF3 tox	aSyn UTR inh	Ba/F3 V617F tox	KLF5 inhibitor	APP transl inh	IEC-6 tox
O=[N+]([O-])c1ccc(C[n+]2cccc3c4ccccc4ccc32)cc1	74*	17	90*	-22	4	-11
CC1(c2nnc(Cc3ccccc3)o2)CC(c2ccccc2[N+](=O)[O-])=NO1 (centres undefined)	x	13	x	x	x	x
Cn1c(=O)oc2cc(S(=O)(=O)N3CCCc4ccccc43)ccc21	45*	0	55*	20	38	0
CCn1c(=O)c2ccccc2n2c(SCC(=O)N3CCc4ccccc4C3)nnc12	2	-26	-2	-1	1	-3
CN(CCOc1ccccc1)C(=O)c1cc([N+](=O)[O-])ccc1N1CCOCC1	x	-13	x	x	x	x
O=C(N/N=C/c1ccccc1)c1ccco1	1	-107	-1	-109	x	3
COc1ccc(C2/C(=C(\O)c3ccc4c(c3)CC(C)O4)C(=O)C(=O)N2Cc2cccnc2)c(OC)c1 (centres undefined)	x	0	x	-32	x	-3
O=[N+]([O-])c1cccc(N/N=C/c2cc([N+](=O)[O-])ccc2O)c1	3	-70	1	-26	-8	2
O=[N+]([O-])c1cc(Cl)ccc1Sc1cccc2cccnc12	3	23	-1	-28	-19	-2
Cc1ccc(S(=O)(=O)Nc2ccccc2N(C)S(=O)(=O)c2ccc(C)cc2)cc1	x	9	x	x	x	x
C=CCN=C1NN=C(c2cc(C)n(CCOC)c2C)CS1	2	86*	-4	0	-2	-4
CC(=O)Nc1ccc(N(C(=O)c2ccco2)C(C(=O)NC2CCCCC2)c2ccccc2)cc1 (centres undefined)	x	-14	x	-20	x	2
CCc1ccc(-c2nc(C(N)=O)c3[nH]c(=O)n(-c4ccccc4OC)c3n2)cc1	10	82*	2	-26	95*	-1
O=C(Nc1cc2ccccc2oc1=O)c1ccccc1	3	74*	2	-128	-131	-2
CCC(=NCCc1c(C)[nH]c2ccccc12)C1=C(O)CC(c2ccccc2)CC1=O (centres undefined)	4	55	-4	-14	29	-3
CC[n+]1c(C)cc2c(sc3ccccc32)c1C	71*	x	88*	-37	4	0
Cc1ccc(C(C)C)c(OCCNCCc2ccccc2)c1	x	-10	x	-19	x	4
O=C(CCN1C(=O)c2ccccc2S1(=O)=O)Nc1ccccc1	62*	-18	48*	-11	-7	-2
Cc1ccccc1NC(=S)N=Nc1c(O)n(C)c2ccc(S(=O)(=O)N3CCOCC3)cc12	8	78*	2	-10	18	4
COc1ccc2c(c1)c(CC(=O)Nc1nnc(C3CC3)s1)c(C)n2C(=O)c1ccc(Cl)cc1	38*	24	17	-8	x	7
CC(C)n1c(-c2ccc(N(C)C)cc2)nc2ccccc21	2	x	-4	-76	-170	15
COc1cccc(Nc2nnc(SCc3cc([N+](=O)[O-])cc4c3OCOC4)s2)c1	4	21	3	5	92*	2
Cc1[nH]c2ccccc2c1CCN(Cc1cccnc1)C(=S)Nc1cccc(F)c1	30*	17	27*	-7	-22	2
Cc1ccc(C)c(N2CCN(CCN3CCCCC3)CC2)c1	x	-15	x	-48	x	5
O=C(Nc1ccc(CN2CCCCC2)cc1)Nc1ccccc1Cl	59*	-90	1	-19	-42	9
SMILES	BaF3 tox	aSyn UTR inh	Ba/F3 V617F tox	KLF5 inhibitor	APP transl inh	IEC-6 tox
Cc1nc2ccccc2n1CC(O)COCC1CC=CCC1 (centres undefined)	5	-25	-5	-11	13	4
CC(=O)CSc1ncnc2nc[nH]c12	33*	-2	25*	-18	4	13
COc1ccc(NC2CCCN(C(=O)CCc3ccncc3)C2)cc1OC (centres undefined)	x	0	x	-15	x	2
O=C(Nc1ccc(N2CCOCC2)cc1)c1cnsn1	6	106*	-2	16	-24	-2
COc1ccc(Nc2nc(-c3cc4cccc(OC)c4oc3=O)cs2)cc1	5	-83	2	16	-24	4
CC12Cc3ccc4ccccc4c3C=C1C[N+](C)(C)C2 (centres undefined)	40*	-5	27*	-12	-3	3
O=[N+]([O-])c1ccc(N/N=C/c2sc(N3CCOCC3)nc2-c2ccccc2)c(S(=O)(=O)Nc2ccccc2Cl)c1	2	x	-2	-20	-1	-6
Cc1ccc(-n2c(C)cc(C)c(C#N)c2=O)cc1Cl	7	7	2	8	62*	2
CCN(c1ccccc1C(=O)O)S(=O)(=O)c1ccc2[nH]c(=O)[nH]c2c1	x	20	x	-5	x	2
COC(=O)Nc1ccc(S(=O)(=O)N2CCCCC2C(=O)O)cc1 (centres undefined)	5	21	-3	-17	3	1
Cc1occc1C(=O)N1CCN(c2ncccn2)CC1	92*	-2	-1	-15	-21	-1
O=C1c2ccccc2S(=O)(=O)c2cc(N3CCOCC3)ccc21	x	76*	x	x	x	x
Cc1cc(C)c(C(=O)/C=C/c2cccc3ccccc23)c(=O)[nH]1	0	-5	-3	-20	x	6
CCOc1ccc(N/C(SCc2cccc([N+](=O)[O-])c2)=C(/C#N)C(N)=O)cc1	13	-21	1	1	10	-18
O=C(c1cc(COc2ccc3ncccc3c2)on1)N1CCCC1	x	-41	x	2	x	8
NNC(=O)C1CCCN1S(=O)(=O)c1ccc(Cl)cc1 (centres undefined)	58*	-6	-3	-19	24	-6
O=C(Nc1nc2ccccc2s1)C1CCCO1 (centres undefined)	95*	-132	-2	-152	-49	-4
CCOc1ccc(N(CC(=O)Nc2ccccc2C)S(=O)(=O)c2c(C)noc2C)cc1	54*	u	78*	28	66*	63*
C/C(=N\NC(=O)C(C)Oc1ccc([N+](=O)[O-])cc1)c1ccccn1 (centres undefined)	-1	72*	2	21	63*	12
Cc1ccc(-c2cc3c(N=O)c4ccccc4c-3n[nH]2)cc1	6	92*	7	-17	-6	11
CN(C(=O)Cn1cc(C(F)(F)F)cc(Cl)c1=O)C1CCS(=O)(=O)C1 (centres undefined)	x	4	x	x	x	x
Cc1ccc(NC(=S)NCCC2=CCCCC2)cc1	12	-137	7	-45	-95	8
COCC(=O)N1CCC(Oc2ccc(C(=O)N3CCCCCC3)cc2)CC1	x	-16	x	-29	x	-4
Cn1c(=O)c(=O)n(C)c2cc(S(=O)(=O)N3CCc4ccccc43)ccc21	31*	12	-2	25	-11	2
O=[N+]([O-])c1ccc(C[n+]2cccc3ccc4cccnc4c32)cc1	76*	-30	60*	28	-26	-2
Cc1sc2ncnc(NCC(C)(C)N3CCOCC3)c2c1C	37*	17	21	-8	9	5
